Reference: ChEMBL document CHEMBL3988442, “University of Dundee, Small-Polar-MMV Screening Library” (2021)
About 13,000 (27%) of roughly 48,000 compounds showed an effect of 50% or more. This is one part of the list.

test system: Wolbachia pipientis; test: Anti-Wolbachia Cell-Based Screen; assay type: functional; parameters: scale not given: in the data most compounds retested in dose-response had high values; conditions: 5 µM

Going from `COc1ccc(C(=O)N2C[C@@H](CN3CCCC3)[C@@H](CO)C2)c(C)c1` to `Cc1cc(CCC(=O)N2CCC(O)CC2)ccc1Br`, the “Percent Effect” value falls from 5.26% to -5.317%.

First: O=c1[nH]c(CN2CCN(CC(F)(F)F)CC2)nc2ccccc12
Second: FC(F)(F)COCCN1CCN(c2ccc3nncn3n2)CC1
The “Percent Effect” value of the first is lower: -9.937% for the first, -1.16% for the second.

First: CCn1c(CN2CCOC(Cn3cncn3)C2)nc2cc(F)ccc21 (stereo unspecified)
Second: Cn1ccnc1CCNC(=O)C1CCCN(Cc2cccc(F)c2)C1 (stereo unspecified)
The “Percent Effect” value of the first is higher: 8.019% for the first, -2.372% for the second.

Compared with `COCCn1cncc1CN1CCCC(C)(c2ccccc2)C1` (stereo unspecified), `CCn1cncc1CN1CCN(CC2(c3ccc(C)cc3)CC2)CC1.Cl` is higher in “Percent Effect” value: -12.89% for the first, 124% for the second.

Going from `Cc1ccc(C2(CN3CCN(c4ncccn4)CC3)CCNCC2)nc1` to `Cc1ccc(C2(CN3CCCC3)CCNCC2)nc1`, the “Percent Effect” value rises from -14.8% to 5.469%.

Going from `Cn1cncc1CN1CCC2(CC1)CCN2c1ncccn1` to `Cc1ccc(C2(CN3CCN(Cc4cncn4C)CC3)CC2)cc1.Cl`, the “Percent Effect” value rises from 0.5048% to 158.8%.

Going from `Cc1ccc(C2(CN3CCN(Cc4cnc(C)n4C)CC3)CC2)cc1.Cl` to `Clc1ccccc1CCN1CCN(c2ccc3nncn3n2)CC1`, the “Percent Effect” value falls from 125% to 114.3%.

Going from `COCCN1CCCC12CCN(Cc1cncn1C)CC2.O=C(O)C(F)(F)F.O=C(O)C(F)(F)F` to `CC(C)CN1CCc2[nH]nc(C(=O)N3CCCC3)c2C1.O=C(O)C(F)(F)F`, the “Percent Effect” value rises from -4.301% to 26.25%.

Compared with `CCn1cncc1Cn1cccc(C(F)(F)F)c1=O`, `CC(C)Cn1cncc1CNC(=O)c1cccc(-n2cnnc2)c1` is lower in “Percent Effect” value: 2.585% for the first, 1.824% for the second.

First: Cc1ccc(C(=O)Nc2cc(C(N)=O)ccc2CN(C)C)cc1Cl
Second: COCCn1ccc(=O)c(OCC(=O)Nc2cccc(C(C)=O)c2)c1C
The “Percent Effect” value of the first is lower: -14.19% for the first, 6.255% for the second.

Going from `NC(=O)c1ccc(NC(=O)N2CCN(c3cccs3)CC2)c(F)c1` to `c1cc(CCN2CCN(c3ccc4nncn4n3)CC2)ccn1`, the “Percent Effect” value rises from -5.895% to 116%.

First: CS(=O)(=O)NC[C@H]1OC[C@@H](NC2CCC(F)(F)CC2)[C@@H]1O
Second: CO[C@H]1C[C@@H](O)C12CCN(Cc1nc(C(F)(F)F)no1)CC2
The “Percent Effect” value of the first is lower: -4.949% for the first, 107.1% for the second.

Compared with `COCc1noc(CN2C(=O)OC[C@@H]2C(C)C)n1`, `COCc1noc(CN2CCC3(CC2)[C@H](O)C[C@@H]3OC)n1` is higher in “Percent Effect” value: -2.73% for the first, 101.4% for the second.

First: OCCO[C@H]1C[C@@H](O)C12CCN(Cc1nc(C(F)(F)F)no1)CC2
Second: COc1cc(CN2CCC3(CC2)[C@H](O)C[C@@H]3OCCO)ccc1F
The “Percent Effect” value of the first is higher: 99.64% for the first, 8.427% for the second.

Compared with `COc1ccc(F)c(F)c1CN1CCC2(CC1)[C@H](O)C[C@@H]2OCCN`, `NCCO[C@H]1C[C@@H](O)C12CCN(Cc1c(F)cccc1F)CC2` is lower in “Percent Effect” value: 1.725% for the first, -12.61% for the second.

Compared with `CNc1cc(C)nc(N2CCC3(CC2)[C@H](O)C[C@@H]3OC)n1`, `CCN(Cc1nc(COC)no1)C[C@]1(O)CCCN2CCCC[C@@H]21` is lower in “Percent Effect” value: 12.2% for the first, -7.865% for the second.

Going from `Cc1ccccc1SC1CCN(C(=O)C2CNCC(=O)N2)CC1` (stereo unspecified) to `Cc1cc(CCC(=O)N2CC[C@H](O)C2)ccc1Br`, the “Percent Effect” value rises from -16.36% to 2.583%.

Going from `COc1nccnc1-c1cccc(-c2ccn(CC3COCCO3)n2)c1` (stereo unspecified) to `COCCn1ccc2c(NC(=O)c3n[nH]c4c3CCC4)cccc21`, the “Percent Effect” value rises from -15.38% to 97.48%.

First: CCN(C)c1ncnc2c1CCN(C(=O)c1cccn1C)CC2
Second: CC(C)CC(NC(=O)c1cc(-c2cccn2C)n[nH]1)c1ncnn1C (stereo unspecified)
The “Percent Effect” value of the first is lower: -8.14% for the first, 13.42% for the second.

First: COCCn1cc(C(=O)N2CCCC2c2cc(C)on2)c2ccccc21 (stereo unspecified)
Second: COCCn1ccc2c(NC(=O)c3n[nH]c4c3CCCC4)cccc21
The “Percent Effect” value of the first is lower: -11.13% for the first, 111.2% for the second.

Going from `CC(C)Cn1ccc2c(NC(=O)c3n[nH]c4c3CCC4)cccc21` to `CC(C)n1ccc2c(NC(=O)c3n[nH]c4c3CCC4)cccc21`, the “Percent Effect” value falls from 106.4% to 99.33%.

Compared with `O=C(c1n[nH]c2c1CCC2)N1CCCC1c1nc(-c2ccccc2)no1` (stereo unspecified), `O=C(c1n[nH]c2c1CCC2)N1CCCC1c1nc(-c2ccccn2)no1` (stereo unspecified) is higher in “Percent Effect” value: 8.692% for the first, 14.67% for the second.

Going from `Cc1noc(C)c1CSc1nc(=O)ccn1C(C)C` to `CCc1csc(CNc2nc3c(s2)c(C)nn3C)n1`, the “Percent Effect” value falls from -1.27% to -26.31%.

First: NC(=O)C(NC(=O)COCCc1ccccc1)c1ccccc1F (stereo unspecified)
Second: c1ccc(CCCN2CCN(c3ccc4nncn4n3)CC2)cc1
The “Percent Effect” value of the first is lower: -15.69% for the first, 101.5% for the second.

Going from `CCCn1nc2c(cc1=O)CN(CCCS(N)(=O)=O)CC2` to `c1ccc(OCCCN2CCN(c3ccc4nncn4n3)CC2)cc1`, the “Percent Effect” value rises from -2.42% to 7.239%.

Going from `CCC[C@@H]1CN(Cc2c[nH]c(CC3CCCC3)n2)C[C@H]1C(=O)O` to `O=C(CCN1CCN(c2ccc3nncn3n2)CC1)NC1CCCC1`, the “Percent Effect” value rises from -10.74% to 0.1018%.

Compared with `CCOC(=O)c1coc(N2CCC(C(C)N3CCCC3)CC2)n1` (stereo unspecified), `CC1CCCCN1C(=O)CN1CCN(c2ccc3nncn3n2)CC1` (stereo unspecified) is lower in “Percent Effect” value: 0% for the first, -2.497% for the second.

First: O=C(CCc1ccsc1)NS(=O)(=O)Cc1ccon1
Second: Cc1cc(CCC(=O)NCc2ncc[nH]2)ccc1Br
The “Percent Effect” value of the first is lower: -50.57% for the first, 105.6% for the second.

Going from `O=C(CCc1ccc(Br)cc1)NCc1nnc[nH]1` to `Cc1cc(CCC(=O)NCc2nccn2C)ccc1Br`, the “Percent Effect” value rises from -10.7% to 125.4%.

First: CC(CCc1cccc(F)c1)NC(=O)NCc1ncnn1C (stereo unspecified)
Second: Cn1ccnc1CNC(=O)CCc1cccc(F)c1
The “Percent Effect” value of the first is lower: -8.39% for the first, 127.3% for the second.

Compared with `Cc1cc2ccccc2n1CCC(=O)NCc1ncc[nH]1`, `Cc1ccsc1CN(C)Cn1nccc1-c1cccnc1` is higher in “Percent Effect” value: -13.5% for the first, 34.48% for the second.

First: OCC(CO)Nc1ccc2c(Cl)ccc(Cl)c2n1
Second: COc1cc(F)ccc1-c1nc2c([nH]1)c(C1CC1)nn2C
The “Percent Effect” value of the first is lower: 1.659% for the first, 1.853% for the second.

Going from `O=C(CCN1CCN(c2ccc3nncn3n2)CC1)N1CCCCC1` to `CN(Cc1ccccc1OC(F)(F)F)C(=O)C1CCCN(C(N)=O)C1` (stereo unspecified), the “Percent Effect” value falls from 90.26% to 15.24%.
